Data as given in PubChem BioAssay AID743463 (Broad Institute, 2014).
The other results are listed elsewhere or left out. Records with an inconclusive call do not appear. A number with no mark means an inactive call.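 Rule for the calls: active = dose curves showing G6PC suppression whose half-maximal dose is at most twice the top valid dose; inconclusive = flat curves with moderate negative activity, or unreliable fits; inactive = the rest.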

experiment: hepatocyte G6PC expression decrease – cell-based, hepatocytes, RT-qPCR, cherry-picked samples, PGC-1a acetylation activator project, dose response (AID 743463); conditions: primary mouse hepatocytes, G6PC mRNA qPCR, forskolin; series mostly up to 26 µM; G6PC suppression (normalized activity, % of positive control; higher = more suppression): at the top concentration;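 note: G6PC expression relative to GAPDH housekeeping gene as delta delta Ct; 0% = median of neutral control wells and 100% = median of positive control wells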

Compound | G6PC suppression (normalized activity, % of positive control; higher = more suppression)
CCC(C)(C)n1nnnc1C(c1ccccc1OC)N1CCSCC1 (stereo not given) | -37.1%
O=C(NCc1ccccc1)C(c1ccccc1)N(C(=O)c1csnn1)c1ccc(F)cc1 (stereo not given) | 51% [at 8 µM]
CCOC(=O)c1c(NC(=O)CSc2cn(CC)c3ccccc23)sc2c1CCC2 | -7.69%
Cc1cc(C(=O)NNS(=O)(=O)c2ccccc2C(F)(F)F)nn1C(C)(C)C | -16.2%
CC(C)CCNc1nc(N2CCCC2)c2c(c1C#N)CCN(C)C2 | 120%
CCOC(=O)c1c(-c2ccc(C)cc2C)csc1NC(=O)CSc1nnnn1C | -2.87%
COc1ccc(Nc2nnc(C)c3ccccc23)cc1 | 34.4%
CCCCC(=O)Nc1ccc(C(=O)NCCCn2ccnc2)cc1 | 15.2%
COc1ccc(-n2nnnc2CNC(=O)c2ccc3ccccc3c2)cc1 | 340%
O=S(=O)(NCc1ccccc1Br)c1ccccc1Br | 38.2%
Cc1cc(C)c2c(-n3cccc3)c(C(=O)NNS(=O)(=O)c3ccc(F)cc3)sc2n1 | 18%
Cc1ccc(S(=O)(=O)Nc2ccc3c(c2)C(=O)N([C@@H](C)CO)C[C@@H](C)[C@H](CN(C)C(=O)Nc2cccc4ccccc24)OCCCC[C@H](C)O3)cc1 | 10.1%
O=C(NCCC1CCCCN1S(=O)(=O)c1cccs1)C(=O)Nc1ccc(F)cc1F (stereo not given) | -32.6%
Cc1ccc(OCC(=O)NCCCNC(=O)c2cccnc2)cc1C | 43.4%
CCOc1ccccc1CN1CCN(C2CCC2)CC1CCO (stereo not given) | 0.835%
